ADAM17 inh: inhibits human ADAM17. P78536. recombinant ADAM17, EDANS/DABCYL FRET peptide cleavage. inhibition, % at 6.95 µM. 0.83% of 370,000 active. AID 720648;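 active means inhibition above the mean of compounds lying between control limits plus 3 SD, set per campaign, cut at about 8.5% in these data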
proKLK7 act: proKLK7 (human) activation, primary screen; activation, % at 7 µM; 0.9% of 370,000 active; P49862; purified proKLK7, EDANS-DABCYL substrate fluorescence; 100% is mature enzyme control, 0% vehicle;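 active means activation above the mean of all tested compounds plus 3 SD, computed per campaign excluding outliers beyond control limits, cut at about 13% in these data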
sPLA2-III inh: Blocks human group III sPLA2 activity. inhibition, % at 12.2 µM. AID 743126. 0.56% of 370,000 active. Q9NZ20. QFRET BODIPY PC-A2 liposome hydrolysis, fluorescence;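 active means inhibition above mean plus 3 SD of compounds lying within the high and low control bounds, cut at about 19% in these data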
ADAM10 inh: inhibitors of human ADAM10. O14672. recombinant ADAM10, EDANS/DABCYL FRET peptide cleavage, 3 h. inhibition, % at 7 µM. 0.62% of 370,000 active. AID 720582;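 active means inhibition above a per-campaign cutoff equal to the mean of compounds falling between control-based bounds plus 3 SD, cut at about 20% in these data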
PLCb3 inh: PLC-beta3 (human) inhibition, primary screen. Q01970. inhibition, % at 12.2 µM. AID 720704. Purified PLC-beta3, fluorogenic substrate, fluorescence. 0.18% of 370,000 active
PLCg1 inh: PLC-gamma1 (human) inhibition, primary screen; inhibition, % at 12.2 µM; 0.84% of 370,000 active; AID 720700; purified PLC-gamma1, fluorogenic substrate, fluorescence; in the data active means inhibition above about 9.5%
Target sequence (P19174 whole entry, looked up): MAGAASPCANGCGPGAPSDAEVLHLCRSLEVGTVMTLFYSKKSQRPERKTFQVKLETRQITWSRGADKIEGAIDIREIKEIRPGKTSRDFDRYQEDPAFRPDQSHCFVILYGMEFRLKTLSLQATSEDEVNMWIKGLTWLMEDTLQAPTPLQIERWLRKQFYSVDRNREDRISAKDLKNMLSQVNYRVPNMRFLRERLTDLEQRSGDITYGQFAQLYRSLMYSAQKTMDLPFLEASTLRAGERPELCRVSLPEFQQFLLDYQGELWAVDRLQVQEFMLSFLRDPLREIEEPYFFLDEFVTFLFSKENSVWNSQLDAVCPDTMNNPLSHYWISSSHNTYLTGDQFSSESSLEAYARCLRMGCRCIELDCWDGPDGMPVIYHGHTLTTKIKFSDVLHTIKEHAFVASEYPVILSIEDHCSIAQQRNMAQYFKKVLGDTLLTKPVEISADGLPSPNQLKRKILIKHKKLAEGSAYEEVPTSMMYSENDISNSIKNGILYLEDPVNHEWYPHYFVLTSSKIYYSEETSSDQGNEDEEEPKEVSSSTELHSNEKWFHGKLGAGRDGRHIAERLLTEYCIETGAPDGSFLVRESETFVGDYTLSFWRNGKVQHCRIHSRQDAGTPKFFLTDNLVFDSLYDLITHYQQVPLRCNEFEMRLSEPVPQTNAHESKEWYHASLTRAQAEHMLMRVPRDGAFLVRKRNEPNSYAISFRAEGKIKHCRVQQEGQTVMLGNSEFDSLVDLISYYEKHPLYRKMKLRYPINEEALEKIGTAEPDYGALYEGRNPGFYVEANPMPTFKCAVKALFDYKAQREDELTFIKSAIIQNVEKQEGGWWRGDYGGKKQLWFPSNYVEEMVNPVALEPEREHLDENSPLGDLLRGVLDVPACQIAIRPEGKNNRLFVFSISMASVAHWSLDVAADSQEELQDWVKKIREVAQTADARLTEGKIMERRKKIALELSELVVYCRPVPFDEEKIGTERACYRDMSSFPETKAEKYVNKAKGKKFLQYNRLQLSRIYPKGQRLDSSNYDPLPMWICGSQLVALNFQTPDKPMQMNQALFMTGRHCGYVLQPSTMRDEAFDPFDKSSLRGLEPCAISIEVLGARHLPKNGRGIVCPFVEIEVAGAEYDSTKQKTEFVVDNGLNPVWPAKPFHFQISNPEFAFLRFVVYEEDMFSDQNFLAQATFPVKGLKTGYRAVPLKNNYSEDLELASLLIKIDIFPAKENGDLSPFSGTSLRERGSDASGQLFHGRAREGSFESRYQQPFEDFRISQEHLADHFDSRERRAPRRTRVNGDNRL
ADAM10 counter: counter-screen for ADAM17 exosite inhibitors: inhibitors of human ADAM10 | shares compounds with ADAM17 inh | recombinant ADAM10, EDANS/DABCYL FRET peptide cleavage, 3 h | inhibition, % at 6.95 µM | 47% of 2,900 active;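 active means mean inhibition over the triplicate runs exceeds the activity threshold set in the earlier primary screen, cut at about 20% in these data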
ADAM17 confirm: human ADAM17 inhibition, confirmation; 65% of 2,900 active; inhibition, % at 6.95 µM; shares compounds with ADAM17 inh; AID 743257; recombinant ADAM17, EDANS/DABCYL QFRET peptide cleavage;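 active means mean inhibition across replicates above the hit cutoff set in the primary screen, cut at about 8.5% in these data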
PLCg1 ctr: PLC-gamma1 inhibition, counter-screen for PLC-beta3 hits; 3.1% of 3,300 active; purified PLC-gamma1, fluorogenic substrate, fluorescence; shares compounds with PLCg1 inh; inhibition, % at 12.3 µM; in the data active means inhibition above about 9.5%
PLCb3 confirm: human PLC-beta3 inhibition, confirmation; 1% of 3,300 active; inhibition, % at 12.3 µM; purified PLC-beta3, fluorogenic substrate fluorescence; shares compounds with PLCg1 inh; AID 743261
Each line names hits and unclear results; the compound was inactive in the other large screens (follow-up assays come after a bar, where shown). A selection: hits, their analogues and other compounds. The true share with any hit is near 3.4%. Unless noted, no stated cut-off is given here; in the data, active means inhibition above about 11%; inactive means the rest.

C[C@H]1[C@@H](NC(=O)c2ccc(O)cc2)CC[C@@]23CCCN2C(=O)CCC[C@@H]13	none (no result: proKLK7 act)
Cc1cc(N2CCN(C(=O)Oc3ccc(-c4ccccc4)cn3)CC2)c2ccccc2n1	ADAM17 inh 10, PLCg1 inh 12 | ADAM10 counter inactive | ADAM17 confirm 15 | PLCg1 ctr inactive | PLCb3 confirm inactive
Cc1ccc(C2(C(F)(F)F)NC(=O)N3N=C4CCCCCN4C3=C2C#N)cc1 (stereo unspecified)	none
CC(C)(C)N1C(=O)c2ccc(C(=O)Nc3ccc(O)cc3)cc2C1=O	none
O=C(NCc1n[nH]c(=S)n1-c1cccc(C(F)(F)F)c1)c1ccc(S(=O)(=O)N2CCCCC2)cc1	ADAM17 inh 13, PLCg1 inh 12 | ADAM10 counter inactive | ADAM17 confirm inactive | PLCg1 ctr inactive | PLCb3 confirm inactive
CC(C)CC(=O)NC(=S)Nc1nc(-c2cccc3ccccc23)cs1	ADAM17 inh 13.8, PLCg1 inh 16.1 | ADAM10 counter inactive | ADAM17 confirm inactive | PLCg1 ctr inactive | PLCb3 confirm inactive
COc1ccc(OCCOc2ccc(S(=O)(=O)N3CCCC3)cc2[N+](=O)[O-])cc1	none
Cc1nn(Cc2cccc(C(=O)NC34CC5CC(CC(C5)C3)C4)c2)c(C)c1Br	none
CCn1c(-c2ccc(Cl)cc2)n[nH]c1=S	none
CC1(C(=O)NCc2cccc(C(F)(F)F)c2)CCN1Cc1ccc(-c2ccccc2)o1 (stereo unspecified)	ADAM17 inh 13, PLCg1 inh 9.6 | ADAM10 counter inactive | ADAM17 confirm 10 | PLCg1 ctr inactive | PLCb3 confirm inactive
CCC(CC)(CC(=O)Nc1cccc(/C=C/c2nc(C3CCC3)cs2)c1)C(=O)O	none
Cc1cccc(-n2c(Cc3ccccc3)nnc2SCC(=O)N2CCOCC2)c1	ADAM17 inh 12, PLCg1 inh 14 | ADAM10 counter inactive | ADAM17 confirm inactive | PLCg1 ctr inactive | PLCb3 confirm inactive
CC12CCC(C(=O)Nc3ccc(SC(F)F)cc3)(CC1=O)C2(C)C (stereo unspecified)	ADAM17 inh 14.9, PLCg1 inh 9.8 | ADAM10 counter inactive | ADAM17 confirm inactive | PLCg1 ctr inactive | PLCb3 confirm inactive
O=C(Nc1ccccc1OC(=O)c1ccc(Cl)cc1)c1ccc(Cl)cc1	none
COc1ccc(/C(O)=C2/C(=O)C(=O)N(CC3CCCO3)C2c2cccc(O)c2)cc1 (stereo unspecified)	ADAM17 inh 8.8, PLCg1 inh 9.6 | ADAM10 counter inactive | ADAM17 confirm inactive | PLCg1 ctr inactive | PLCb3 confirm inactive
CCn1c(C)c(C(C)=O)cc(C#N)c1=O	none
Cn1c(=O)c2c(nc(OC3CCCCCC3)n2C)n(C)c1=O	none
COc1ccc(C2=NN(C(=O)CSC3=NN4CCCC(=O)N=C4S3)C(c3cccc(OC)c3OC)C2)cc1 (stereo unspecified)	ADAM17 inh 10, PLCg1 inh 9.7 | ADAM10 counter inactive | ADAM17 confirm inactive | PLCg1 ctr inactive | PLCb3 confirm inactive
C#CCNC(=O)C[C@H]1C[C@@]2(C(=O)OC)C(=C[C@H](C(C)C)O[C@@H]2C2CC2)N(Cc2cccc3ccccc23)C1=O	ADAM17 inh 8.9, PLCg1 inh 9.5 | ADAM10 counter inactive | ADAM17 confirm inactive | PLCg1 ctr inactive | PLCb3 confirm inactive
O=C(Nc1cccc(O)c1)c1ccc(S(=O)(=O)N2CCCCCC2)cc1	ADAM17 inh 10, PLCg1 inh 11 | ADAM10 counter inactive | ADAM17 confirm inactive | PLCg1 ctr inactive | PLCb3 confirm inactive
O=C(NNC(=O)c1csc(-c2ccccc2)n1)c1ccccc1	ADAM17 inh 8.8, PLCb3 inh 11 | ADAM10 counter inactive | ADAM17 confirm inactive | PLCg1 ctr inactive | PLCb3 confirm inactive
CC1(Cc2ccc(F)cc2)C(=O)Nc2ccc(S(=O)(=O)NC3CCCCC3)cc21 (stereo unspecified)	ADAM17 inh 9.1, PLCb3 inh 11 | ADAM10 counter inactive | ADAM17 confirm inactive | PLCg1 ctr inactive | PLCb3 confirm inactive
COc1ccc(C2CC(=O)c3cnn(-c4nc(C)cc(C)n4)c3C2)cc1 (stereo unspecified)	none
COc1ccc2cc(S(=O)(=O)c3ccccc3)c(=O)oc2c1	none
O=C(Nc1ccc([N+](=O)[O-])cc1)Nn1cnnc1	ADAM17 inh 10, PLCg1 inh 12 | ADAM10 counter inactive | ADAM17 confirm inactive | PLCg1 ctr inactive | PLCb3 confirm inactive
CC1CCN(C2(O)C(=O)Nc3ccc([N+](=O)[O-])cc32)CC1 (stereo unspecified)	ADAM17 inh 11, PLCb3 inh 14, PLCg1 inh 10 | ADAM10 counter inactive | ADAM17 confirm inactive | PLCg1 ctr inactive | PLCb3 confirm inactive
Cc1ccc(CN(C(=O)Cn2nnc3ccccc32)C(C(=O)NCc2ccco2)c2ccc(C)o2)cc1 (stereo unspecified)	none
O=C(NCc1ccco1)c1ccc(Br)c(S(=O)(=O)N2CCCCC2)c1	ADAM17 inh 13, PLCg1 inh 11 | ADAM10 counter 25 | ADAM17 confirm inactive | PLCg1 ctr inactive | PLCb3 confirm inactive
Cc1c(CC(=O)O)c(=O)oc2c(C)c(OCc3ccc(F)cc3Cl)ccc12	none
CCOc1cc2c3c(c1)C1(OCCO1)C(=O)N3C(C)(C)CC2C (stereo unspecified)	none
COC(=O)[C@]12CCCCC=C1N(Cc1ccc(OC)cc1)C(=O)[C@@H]2CC(=O)NCCC(C)C	none
O=C(CSc1nnc(-c2ccccc2)n1Cc1ccco1)Nc1ccc(Oc2ccccc2)cc1	none
Cc1ccc(C(C(=O)NCc2ccco2)N(CCc2ccccc2)C(=O)Cn2nnc3ccccc32)o1 (stereo unspecified)	ADAM17 inh 10.1, PLCb3 inh 11.2 | ADAM10 counter inactive | ADAM17 confirm 10.4 | PLCg1 ctr inactive | PLCb3 confirm inactive
CC1(C)CC2CC(C)(CN2C(=O)COC(=O)c2cc(Cl)cc(Cl)c2N)C1 (stereo unspecified)	none
c1ccc2oc(SCc3cn4ccsc4n3)nc2c1	ADAM17 inh 9.2, PLCg1 inh 9.5 | ADAM10 counter inactive | ADAM17 confirm inactive | PLCg1 ctr inactive | PLCb3 confirm inactive
Cc1ccccc1-c1ccc2c(c1)[C@@H]1C[C@H]3[C@@H](CN1CC2)[C@H](C)ON3C	none
CC(=O)Nc1sc(C)c(C)c1C(=O)OCC(=O)Nc1cccc(C)c1	none
NC(=O)NC(=O)COC(=O)c1ccc(Cl)c(S(=O)(=O)N(Cc2ccccc2)c2ccc(Cl)cc2)c1	none

Screening data as filed in PubChem BioAssay.
